Columns and labels:
Assay type in all cases: functional
Plasmodium falciparum [1] = test: GSK_TCMDC: Inhibition of Plasmodium falciparum 3D7 in whole red blood cells, using parasite LDH activity as an index of growth. Test compounds present at 2uM
Plasmodium falciparum [2] = test: GSK_TCMDC: Inhibition of Plasmodium falciparum Dd2 in whole red blood cells, using parasite LDH activity as an index of growth. Test compounds present at 2uM
HepG2 = test: GSK_TCMDC: Percent inhibition of human HepG2 cell line. Test compounds present at 10uM.

Compound	Inhibition (Plasmodium falciparum [1])	Inhibition (Plasmodium falciparum [2])	Inhibition (HepG2)
O=C(/C=C/c1ccc(Cl)c(Cl)c1)NCCCCCN1CCC(NC(=O)Nc2cc(Cl)cc(Cl)c2)CC1	94%	5%	98%
CCN(CC)CCN(Cc1ccc(-c2ccc(C(F)(F)F)cc2)cc1)C(=O)Cn1c(CCc2ccc(F)c(F)c2F)nc(=O)c2cccnc21.O=C(O)C(O)C(O)C(=O)O	89%	20%	29%
Nc1nc2c(ncn2OC[C@H]2COP(=O)([O-])CO2)c(=O)[nH]1.[Na+]	92%	32%	1%
COC(=O)C(Cc1ccccc1)NC(=O)NC1CCN(c2ccnc(Nc3ccc(F)cc3)n2)C1 (stereo not given)	90%	14%	0%
CCCc1cc(Cc2cnc(N)nc2N)cc(CCC)c1OCCCCC(=O)O	95%	23%	18%
CC(=O)N(C)c1cccc(C(=O)Nc2cccc(-c3ccc(-c4nc5cc(C(F)(F)F)ccc5[nH]4)cc3)c2)c1	90%	31%	63%
O=C(O)C(F)(F)F.OC1(Cc2ccccc2)CCN(Cc2cccc(-c3c[nH]c4nc(NC5CCCC5)ncc34)c2)CC1	96%	35%	45%
Nc1oc2c(CN3CCCCCC3)c(O)ccc2c(=O)c1-c1nc2ccccc2s1	100%	99%	12%
COc1ccc2nccc([C@@H](O)CN3CCC(NC(=O)c4cc5c(Cl)cc(Cl)cc5[nH]4)CC3)c2c1	100%	98%	22%
Cc1cc(C2CCN(CCCCNC(=O)c3ccc(NC(=O)c4ccc(Cl)cc4)cc3)CC2)c(C)cc1OCCN(C)C	100%	77%	18%
COc1cccc(C2C(C(=O)Nc3ccccc3)=C(C)N=c3sc(=Cc4ccc(O)cc4)c(=O)n32)c1 (stereo not given)	97%	97%	15%
Cl.N#Cc1ccc2c(c1)CN(CCCCNC(=O)c1ccc(-c3ccccc3)cc1)CC2	96%	10%	0%
Cc1ccc(/C=C/C(=O)N2CCC(CCN3CCC(c4c[nH]c5ccccc45)CC3)CC2)cc1C	94%	5%	50%
O=C(Nc1cccc(CN2CCCN(Cc3ccc4c(c3)OCO4)CC2)c1)c1ccc2ccccc2c1.O=C(O)C(F)(F)F	86%	14%	7%
COc1ccccc1CCNc1nc(C)cc(N[C@@H](Cc2ccccc2)C(=O)NCCc2ccccc2)n1.O=C(O)C(F)(F)F	100%	89%	16%
O=C(NCCCCCCNCc1ccc(-c2ccccc2)cc1)Nc1ccc(Cl)c(Cl)c1	90%	2%	14%
Cc1cccc(CNc2nccc3[nH]c4ccccc4c23)c1.O=C(O)C(F)(F)F	92%	51%	14%
CCCCCCCCN1CCN(CCCCCCNc2c3ccccc3nc3ccccc23)CC1.Cl	100%	100%	100%
O=C(Nc1ccc(-c2ccccc2)cc1)Nc1cccc(OCCN2CCCC2)c1.O=C(O)C(F)(F)F	94%	14%	11%
COc1ccc2[nH]ccc(=NN=Cc3ccc(N(C)C)cc3)c2c1	100%	95%	4%
CCN(CCCNc1nc(=S)[nH]c2cc(OC)c(OC)cc12)c1ccccc1	100%	23%	14%
CCCCCCNC(=N)c1ccc2[nH]c(-c3ccc(O)cc3)nc2c1.Cl	100%	99%	0%
COc1ccc2ccccc2c1CNCCCCCCNCc1c(OC)ccc2ccccc12.Cl	100%	35%	99%
O=C(Nc1cc(Cl)cc(Cl)c1)c1cc(Cl)c(=O)n(Cc2ccc(Cl)cc2)c1	89%	57%	7%
CC(=O)c1ccc2nc[nH]c(=O)c2c1	96%	99%	79%
Cc1cccc2nc(-c3ccc(-c4cccc(NC(=O)NCc5cccc(F)c5)c4)s3)[nH]c12	88%	8%	24%
O=C(O)C(F)(F)F.c1cc(CN2CCC(CCN3CCCCC3)CC2)cc(-c2csc(-c3nc4ccccc4[nH]3)c2)c1	99%	99%	89%
COc1cc2c(cc1O)[C@@H]1[C@H](O)[C@@H](O)C=C3CCN(C2)[C@H]31 [PSEUDOLYCORINE]	90%	31%	18%
Cc1cc(C(=O)NCc2ccc(-c3c(C)noc3C)cc2)n(-c2ccc(Cl)cc2)n1	100%	98%	0%
Cl.O=C(Nc1ccc2c(c1)CCN(C1CCC1)CC2)c1ccc(-c2cn3ccccc3n2)cc1	100%	42%	13%

Source: ChEMBL document CHEMBL1157539, “Thousands of chemical starting points for antimalarial lead identification” (Nature, 2010)
